# Measured values taken from PubChem BioAssay (NCI).
# Where “and” joins values, the source holds several entries; their conditions need not be identical. Identical values can stand only once. About 83,000 compounds went through this panel and 20% of them were active in at least one assay; those are over-represented in the sample as a whole.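 Cell lines were cultured in 96-well plates, exposed to a single compound concentration, and assessed for percent growth 48 hours later.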 Unmarked numbers belong to inactive results. Calls of active or inactive are those of the source. Rule for the calls: active = growth percent below 10; inactive = the rest.
# Test system: T-47D breast
# Assay: NCI-60 one-dose screen, 48 h (100 = growth as untreated, 0 = no growth, -100 = all killed)
# Conditions: 10 µM unless noted
row,SMILES,growth
1,COc1cc(C2CC(c3ccc(C(F)(F)F)cc3)=Nc3c(N)nc(N)nc3N2)ccc1Oc1nc(Nc2ccc(F)cc2)nc(N(C)C)n1 (stereo not given),57.8%
2,C[C@@H]1[C@H]2C[C@@H](C[C@H]1NCc1nc3ccccc3n1C1CCCCCC1)C2(C)C,48%
3,CS(=O)(=O)Nc1cccc(-n2cnc3cc(-c4ccc(O)cc4)ccc32)c1,49.1%
4,COc1ccc2c(c1)C(=O)N(C)C2C1c2c(cc3c(c2OC)OCO3)CCN1C (stereo not given),56.3%
5,CCOc1ccc(-c2cc(-c3cc(C(C)C)c(O)cc3C)nn2-c2ccc(S(N)(=O)=O)cc2)cc1,18.4%
6,O=C(c1ccc(O)cc1)C1[C@H](c2ccc(Cl)cc2)[C@@H](c2ccccc2)NC12C(=O)Nc1ccc(Br)cc12 (stereo not given in full),2.46% (active)
7,COc1cc(CNC(=O)C[C@H](C)CCC=C(C)C)ccc1OCc1cn(-c2ccccc2Cl)nn1,9.14% (active)
8,Cc1ccc(Cl)cc1NC(=O)Nc1nc2ccc([N+](=O)[O-])cc2s1,-19.7% (active)
9,COc1cc(/C=N/NC(=O)c2ccc(OCc3nc4ccc(C)cc4[nH]3)cc2)cc(OC)c1OC,35.1%
10,COc1ccccc1/C=C/c1cccc(NC(=S)NCCCCN(C)C)c1,-58.7% (active)
11,CC1(C)CC(=O)C2=C(C1)OC(N)=C(c1nc3ccccc3[nH]1)C2c1ccc(Cl)cc1 (stereo not given),72.3% and 117%
12,O=C1CCC(N2C(=O)c3cccc(NCCCCCC(=O)N4CCN(c5ccc6nc7c(nc6c5C(F)(F)F)C(=O)c5ncccc5C7=O)CC4)c3C2=O)C(=O)N1 (stereo not given),-41.1% (active)

# Test system: BT-549 breast
# Assay: as above
# Conditions: 10 µM unless noted
row,SMILES,growth
1,CN1CCN(C(=O)Oc2cc3c(c4ccccc24)[C@H](CCl)CN3C(=O)c2cc3cc(OCCCN4CCC4)ccc3[nH]2)[C@H]2CSSC[C@H]21,-36.8% (active)
2,N#Cc1cc(-c2ccc3ncnc(N4CCc5cc(F)c(Cl)cc54)c3c2)cnc1N,9.67% (active)
3,CC1=NN(C2=NC(=O)C(CC(=O)Nc3ccccc3C(F)(F)F)S2)C(c2ccc(N(C)C)cc2)C1 (stereo not given),52.7%
4,O=C1Nc2ccccc2/C1=C/C(=O)c1cc2ccccc2oc1=O,111%
5,Cc1ccccc1NC(=O)c1cccc(NC(=O)CCl)c1,39.4%
6,Cn1cc(-c2cc(N)n3nc(-c4c[nH]c5ccccc45)cc3n2)c2cc(Br)ccc21,-58% (active)
7,Nc1nc2cc(-c3ccc4ncnc(NCc5ccccc5)c4c3)ccc2o1,-10.8% (active)
8,O=C(N/N=C/c1ccc(-c2cccc([N+](=O)[O-])c2)s1)c1[nH]c2ccc(Br)cc2c1-c1ccccc1,88.4%
9,Cc1nc(Nc2ccccn2)sc1C1=NNC(c2ccccc2F)C1 (stereo not given),36.1%
10,CC(C)(C)c1ccc(OCc2nc3ccccc3n2-c2cccc(N)c2)cc1,73.6% and 115%
11,CC1=C(C(=O)OCc2ccccc2)C(c2cccc3ccccc23)n2c(nc3ccccc32)N1 (stereo not given),25%
12,Cc1cc(=O)oc2cc(OCC(O)CNN3C(=O)c4cccc5c(N6CCN(C)CC6)ccc(c45)C3=O)ccc12 (stereo not given),113%
13,CN(C)CCOc1ccc(C(=O)C2[C@H](c3ccc(Cl)cc3)[C@@H](c3ccccc3)NC23C(=O)Nc2ccc(Cl)cc23)cc1 (stereo not given in full),-97.6% (active)
14,O=C1Nc2cc(-c3ccc(NS(=O)(=O)c4ccc(-c5ccccc5)cc4)cc3)ccc2/C1=C/c1ccc[nH]1,3.7% (active)
15,CCCSc1nnc(-c2sc3nc4ccccc4n3c2C)o1,157%
16,COc1ccc2[nH]c(O)c(N=Nc3nc(-c4ccc(C#N)cc4)cs3)c2c1,63.2%
17,CCOc1ccc2[nH]c(=O)c(C(c3nnnn3CC3CCCO3)N3CCN(Cc4ccccc4)CC3)cc2c1 (stereo not given),81.7%
18,Cc1cccc(NCC(=O)N2CCN(c3ncnc4c3cnn4-c3ccccc3)CC2)c1,76.9%
19,COc1ccc(NC(=O)CSc2nnc(-c3ccc(-c4nc5ccc(Cl)cc5[nH]4)cc3)o2)cc1,4.02% (active)

row,SMILES,growth
1,N/C(=N\c1nc2ccccc2s1)NC(=O)Nc1ccccc1[N+](=O)[O-],10.5%
2,N#CC1=C(c2cccs2)Nc2c(c(-c3ccccc3)nn2-c2ccccc2)C12C(=O)Nc1ccc(Cl)cc12 (stereo not given),-21.7% (active)
3,Cn1cc(-c2cc3nc(-c4cn(C)c5ncccc45)cc(N)n3n2)c2cc(F)ccc21,35.4%
4,C#CCN(C)CCCOc1ccc(N(C)C(=O)c2cc(C(C)C)c(O)cc2O)cc1Cl,9.45% (active)
5,COc1cc(NC(=O)CSc2nnc(-c3ccc(-c4nc5ccc(Cl)cc5[nH]4)cc3)o2)cc(OC)c1OC,70.7%
6,CS(=O)(=O)Nc1cc(-c2ccc3ncnc(N4CCc5cc(F)c(Cl)cc54)c3c2)cnc1Cl,-25.2% (active)
7,CC1=C(C(=O)Nc2ccccc2)C(c2cccc3ccccc23)n2c(nc3ccccc32)N1 (stereo not given),-2.15% (active)
8,COc1cc(C2CC(c3ccc(C(F)(F)F)cc3)=Nc3c(N)nc(N)nc3N2)ccc1Oc1nc(Nc2ccc(F)cc2)nc(N(C)C)n1 (stereo not given),70.3%
9,C[C@@H]1[C@H]2C[C@@H](C[C@H]1NCc1nc3ccccc3n1C1CCCCCC1)C2(C)C,72.8%
10,CS(=O)(=O)Nc1cccc(-n2cnc3cc(-c4ccc(O)cc4)ccc32)c1,49.9%
11,COc1ccc2c(c1)C(=O)N(C)C2C1c2c(cc3c(c2OC)OCO3)CCN1C (stereo not given),68.5%
12,CCOc1ccc(-c2cc(-c3cc(C(C)C)c(O)cc3C)nn2-c2ccc(S(N)(=O)=O)cc2)cc1,3.59% (active)
13,O=C(c1ccc(O)cc1)C1[C@H](c2ccc(Cl)cc2)[C@@H](c2ccccc2)NC12C(=O)Nc1ccc(Br)cc12 (stereo not given in full),-76.6% (active)
14,COc1cc(CNC(=O)C[C@H](C)CCC=C(C)C)ccc1OCc1cn(-c2ccccc2Cl)nn1,28.2%
15,Cc1ccc(Cl)cc1NC(=O)Nc1nc2ccc([N+](=O)[O-])cc2s1,-30.3% (active)
16,COc1cc(/C=N/NC(=O)c2ccc(OCc3nc4ccc(C)cc4[nH]3)cc2)cc(OC)c1OC,45.4%
17,COc1ccccc1/C=C/c1cccc(NC(=S)NCCCCN(C)C)c1,-60.7% (active)
18,CC1(C)CC(=O)C2=C(C1)OC(N)=C(c1nc3ccccc3[nH]1)C2c1ccc(Cl)cc1 (stereo not given),57.5% and 123%
19,O=C1CCC(N2C(=O)c3cccc(NCCCCCC(=O)N4CCN(c5ccc6nc7c(nc6c5C(F)(F)F)C(=O)c5ncccc5C7=O)CC4)c3C2=O)C(=O)N1 (stereo not given),-76.8% (active)
